For assay [1], the system named is Wnt5a (protein binding on small-molecule microarray). As to the kind of experiment: Wnt5a binders on small-molecule microarray, primary screen, biophysical, 635/667 nm fluorescence (AID 1142).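 Also: fluorescence read at 667 nm with signal to noise per printed feature.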 Conditions: 635 nm fluorescence, higher = more signal.
The nature of assay [2]: cell viability in Huh7 cells, primary screen, cytotoxicity control for HCV replication inhibitor project, CellTiter-Glo luminescence, basal, 48 h (AID 1143).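 Also: Huh7 hepatoma cells carrying a hepatitis C replication reporter with no stimulus; test concentration not given here.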 Conditions: Huh7 HCV replicon, higher = more signal, called active from +8 up or from −8 down.
The nature of assay [3]: P. aeruginosa biofilm formation inhibitors, primary screen, PAO1 strain, BacTiter-Glo luminescence, LB-PBS (AID 1144). Conditions: 12 h, higher = more signal.
A short description of assay [4]: CREB reporter modulators without forskolin, primary screen, cell-based, PC12, CRE-LacZ reporter, unstimulated (AID 1145). Conditions: no forskolin, luminescence, 4.5 h, higher = more signal, called active from +8 up or from −8 down.
A short description of assay [5]: CREB reporter modulators under forskolin, primary screen, cell-based, PC12, CRE-LacZ reporter, forskolin-stimulated (AID 1146).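 Also: PC12 cells with 6xCRE LacZ reporter stimulated by forskolin 10 µM; beta-galactosidase reporter signal reflecting CREB driven transcription.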 As to conditions: luminescence, 4.5 h, higher = more signal, called active from +8 up or from −8 down.
Assay [6] has as its target Streptavidin (Streptomyces avidinii) (UniProt P22629). Briefly: streptavidin binders on small-molecule microarray, primary screen, artefact control for SMM compound annotation, biophysical, 635/667 nm fluorescence (AID 1147).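 Also: signal reflects streptavidin binding to arrayed compounds as a control protein.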 Conditions: streptavidin binding, higher = more signal.
Assay [7] can be described thus: small-molecule binders of probe aInhba, primary screen, biochemical, small-molecule microarray, 635/667 nm fluorescence (AID 1148).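 Also: score merges 667nm spot fluorescence with signal-to-noise for antibody binding to printed compounds.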 As to conditions: higher = more signal.
Assay [8] has as its target Torsin-1A (Homo sapiens) (UniProt O14656). As to the kind of experiment: torsin A binders from cell lysate, primary screen, small-molecule microarray, wild-type, 635/667 nm (AID 1149). As to conditions: COS7 hTOR1A-WT lysate, 635 nm fluorescence, higher = more signal.
Assay [9] has the same target. As to the kind of experiment: small-molecule binders of mutant TOR1A in lysate, primary screen, cell lysate, small-molecule microarray, COS7 lysate, 635/667 nm fluorescence (AID 1150).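 Also: score pools 667 nm emission and signal to noise measuring lysate protein binding.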 As to conditions: COS7 hTOR1A mutant lysate, 635 nm fluorescence, higher = more signal.
In assay [10] the test system is Sonic hedgehog protein (Shh). Briefly: small-molecule binders of Shh protein, primary screen, biochemical, small-molecule microarray, 635/667 nm fluorescence (AID 1151).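 Also: Shh protein binding to compounds spotted on small-molecule microarray slides; score combines spot fluorescence intensity with signal-to-noise across triplicate slides.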 As to conditions: small-molecule microarray binding, 635 nm fluorescence; higher = more signal.

Active and inactive are the calls of the source. Unless noted, no rule for the calls is given here.

Chain of Torsin-1A (Homo sapiens) (O14656 whole entry, looked up): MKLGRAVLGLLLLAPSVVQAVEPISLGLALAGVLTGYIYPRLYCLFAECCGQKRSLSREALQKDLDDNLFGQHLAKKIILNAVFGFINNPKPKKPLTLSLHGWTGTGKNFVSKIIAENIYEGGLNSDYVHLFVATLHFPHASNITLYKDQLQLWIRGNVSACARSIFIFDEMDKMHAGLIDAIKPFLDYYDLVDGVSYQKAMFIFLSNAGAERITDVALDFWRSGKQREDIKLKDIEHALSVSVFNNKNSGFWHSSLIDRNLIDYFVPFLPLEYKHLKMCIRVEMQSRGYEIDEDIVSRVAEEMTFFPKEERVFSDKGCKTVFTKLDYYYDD
Chain of Streptavidin (Streptomyces avidinii) (P22629 whole entry, looked up): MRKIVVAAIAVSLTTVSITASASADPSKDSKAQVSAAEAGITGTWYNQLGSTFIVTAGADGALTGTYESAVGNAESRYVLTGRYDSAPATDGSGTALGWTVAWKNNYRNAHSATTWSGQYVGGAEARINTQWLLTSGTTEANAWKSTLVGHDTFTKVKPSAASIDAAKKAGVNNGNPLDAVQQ

For `CN(C)CCCCCCNC(=O)[C@H]1C[C@H]2C(=O)N[C@@H](CCCCN)C(=O)N2[C@H]1c1ccc(O)cc1`, the composite z-score was found to be 1.79 in assay [1]; 2.68 in assay [6]; 1.39 in [7]; 3.35 in the assay with Torsin-1A (Homo sapiens) [8]; 3.24 with Torsin-1A (Homo sapiens) [9]; 2.05 in assay [10]. For the same molecule, the z-score in [2] was 0.253 (inactive); in [3], -0.26 (inactive); in [4] it was 0.0124 (inactive); in [5], 0.737 (inactive).

Regarding `C=C[C@H](C)[C@@H](O)c1ccc(O)c2ccccc12`, the composite z-score is -0.302 in assay [1]; -0.785 in assay [6]; -0.0471 in assay [7]; -0.378 with Torsin-1A (Homo sapiens) [8]; -0.0127 with Torsin-1A (Homo sapiens) [9]; 1.38 in [10]. For the same molecule, the z-score in assay [2] was -0.276 (inactive); in assay [3] it was -0.501 (inactive); in assay [4] it was -0.869 (inactive); in assay [5], 1.63 (inactive).

In the case of `O=C(NCc1ccccc1)[C@]1(CCS(=O)(=O)c2ccccc2)N=C(c2ccc(OCCCO)cc2)O[C@@H]1c1ccccc1`, the composite z-score in [1] came to 0.721; in assay [6], 0.959; in assay [7], 0.111; in the assay with Torsin-1A (Homo sapiens) [8], 0.129; with Torsin-1A (Homo sapiens) [9], 0.585; in assay [10] it was 0.16. In addition, the z-score in assay [2] is -2.63 (inactive); in assay [3], -0.422 (inactive); in assay [4], -1.04 (inactive); in [5], 0.0925 (inactive).

Take `CC(C)N1CC=CC23O[C@@H]4C=CCOC(=O)[C@@H]4[C@H]2C(=O)N(CCO)[C@@H]3C1=O` (stereo not given in full): the composite z-score in assay [1] is -0.967; in assay [6], -1.05; in assay [7], -0.302; in the assay with Torsin-1A (Homo sapiens) [8], -2.5; with Torsin-1A (Homo sapiens) [9] it was -1.48; in [10], 0.643. In addition, the z-score is 0.273 (inactive) in assay [2], -0.289 (inactive) in assay [3], -1.3 (inactive) in assay [4] and -0.67 (inactive) in [5].

Turning to `C=CC[C@@]1(C(=O)O)N=C(c2ccc(OCCCO)cc2)O[C@@H]1c1ccccc1N=[N+]=[N-]`, the composite z-score is 0.0886 in assay [1]; 1.11 in [6]; 0.0697 in [7]; -0.115 in the assay with Torsin-1A (Homo sapiens) [8]; 0.251 with Torsin-1A (Homo sapiens) [9]; -0.203 in [10]. The z-score is -1.41 (inactive) in assay [2], 0.651 (inactive) in assay [3], 0.367 (inactive) in assay [4] and -0.432 (inactive) in assay [5].

Consider `O=C(O)[C@@]1(Cc2ccccc2)N=C(c2ccc(OCCCO)cc2)O[C@H]1c1ccccc1`, for which the composite z-score in assay [1] is -0.243; in assay [6], -0.28; in assay [7] it was 0.166; with Torsin-1A (Homo sapiens) [8], -0.184; in the assay with Torsin-1A (Homo sapiens) [9], 1.4; in assay [10], 0.422. Besides, the z-score was -0.637 (inactive) in assay [2], -0.622 (inactive) in assay [3], -0.286 (inactive) in assay [4] and -0.215 (inactive) in assay [5].

For the molecule `O=C1O[C@@H](c2ccccc2)[C@@H](c2ccccc2)N2[C@@H](c3ccc(OCCO)cc3)[C@]3(C(=O)Nc4ccccc43)[C@@H](C(=O)Nc3nc4ccccc4s3)[C@H]12`, the composite z-score in assay [1] was 0.441; in assay [6], 1.17; in [7], 0.289; with Torsin-1A (Homo sapiens) [8], 1.05; in the assay with Torsin-1A (Homo sapiens) [9] it was 1.11; in assay [10], 1.75. For the same molecule, the z-score is -3.3 (inactive) in assay [2], -1.78 (inactive) in assay [3], 0.362 (inactive) in [4] and -0.278 (inactive) in assay [5].

Turning to `O=C1O[C@H](c2ccccc2)[C@H](c2ccccc2)N2[C@H]1[C@@H](C(=O)O)[C@]1(C(=O)Nc3ccc(C#CC4=CCCCC4)cc31)[C@H]2c1ccc(OCCO)cc1`, the composite z-score in [1] was found to be 1.04; in [6], 1.22; in [7], 0.201; in the assay with Torsin-1A (Homo sapiens) [8], 0.586; in the assay with Torsin-1A (Homo sapiens) [9] it was 1.16; in assay [10], 1.09. Further, the z-score in assay [2] is -1.89 (inactive); in [3], -1.37 (inactive); in assay [4], 0.0816 (inactive); in [5], 3.42 (inactive).

On to `C=C(COC)/C(=C/C[C@H](OC(=O)c1ccncc1)c1cccc(OCCO)c1)c1cc(C(=O)OC)ccc1OC`, for which the composite z-score in [1] was 0.176; in assay [6] it was -0.258; in [7], -0.024; in the assay with Torsin-1A (Homo sapiens) [8], 0.63; in the assay with Torsin-1A (Homo sapiens) [9], 0.849; in assay [10], 1.38. Besides, the z-score was -0.865 (inactive) in assay [2], 0.358 (inactive) in [3], 8.63 (active) in assay [4] and -0.616 (inactive) in [5].

Turning to `CN1CCC(CCCO)=CC1c1ccc(CN2CCCC2)cc1` (stereo not given), the composite z-score worked out at 0.958 in [1]; 0.825 in assay [6]; 0.0096 in assay [7]; 3.12 in the assay with Torsin-1A (Homo sapiens) [8]; 2.86 with Torsin-1A (Homo sapiens) [9]; 2.08 in assay [10]. In addition, the z-score in assay [2] is -0.428 (inactive); in assay [3] it was -0.692 (inactive); in [4], -0.974 (inactive); in assay [5], 0.239 (inactive).

Take `CCOC(=O)C1=CCC(c2ccc(C#N)cc2)N(S(=O)(=O)c2ccc(C)cc2)C1` (stereo not given): the composite z-score in assay [1] was 0.445; in assay [6], 1.87; in assay [7] it was 0.211; with Torsin-1A (Homo sapiens) [8] it was 0.375; in the assay with Torsin-1A (Homo sapiens) [9], 0.709; in assay [10] it was 0.409. The z-score is -4.77 (inactive) in assay [2], -0.0317 (inactive) in [3], 0.22 (inactive) in [4] and -0.986 (inactive) in [5].

Regarding `CC(C)C(=C=CC[C@H](O)c1ccccc1OCCO)C[C@H](O)c1ccccn1`, the composite z-score in assay [1] was 0.257; in assay [6], -0.199; in assay [7] it was -0.0205; in the assay with Torsin-1A (Homo sapiens) [8], 0.635; in the assay with Torsin-1A (Homo sapiens) [9], 1.59; in assay [10], 1.63. For the same molecule, the z-score in assay [2] is -0.667 (inactive); in assay [3], -0.0531 (inactive); in [4] it was 4.99 (inactive); in [5], 0.0622 (inactive).

`O=C1N(CCS(=O)(=O)c2ccccc2)Cc2ccccc2C[C@]12N=C(c1ccc(OCCCO)cc1)O[C@@H]2c1ccccc1`: the composite z-score was 0.775 in assay [1]; 0.196 in assay [6]; 0.537 in assay [7]; 0.916 with Torsin-1A (Homo sapiens) [8]; 1.02 with Torsin-1A (Homo sapiens) [9]; 1.51 in [10]. Moreover, the z-score in assay [2] is -3.53 (inactive); in assay [3] it was 0.81 (inactive); in assay [4], 0.0686 (inactive); in assay [5], -1.48 (inactive).

For `COC(=O)c1c(CC[C@@H](CO)NC(=O)N[C@@H](Cc2ccccc2)Cn2cc(C3(O)CCCCC3)nn2)oc(C(C)=O)c1C(=O)OC`, the composite z-score in [1] was 0.636; in assay [6], 1.16; in [7], -0.0178; with Torsin-1A (Homo sapiens) [8] it was 0.69; with Torsin-1A (Homo sapiens) [9] it was 0.405; in [10], 1.7. Moreover, the z-score in assay [2] is -5.52 (inactive); in [3], -1.73 (inactive); in assay [4] it was 0.512 (inactive); in [5], -1.36 (inactive).

Turning to `COc1ccc(C(=O)Nc2cccc(CN3C(=O)[C@]4(O[C@H](CC(=O)N5CCC[C@H]5CO)[C@@H]([Si](C)(C)c5ccc(OC)cc5)[C@@H]4C)c4ccccc43)c2)cc1`, the composite z-score in [1] was 0.278; in assay [6], -0.349; in assay [7], -0.15; with Torsin-1A (Homo sapiens) [8], 0.421; with Torsin-1A (Homo sapiens) [9], 0.812; in assay [10], 1.79. Further, the z-score in [2] is -5.56 (inactive); in assay [3], 1.16 (inactive); in assay [4] it was 0.105 (inactive); in [5], -0.748 (inactive).

Turning to `C=CCC(OC(C)=O)[C@@H]1[C@@H](N(Cc2ccc(-c3cccc(C(F)(F)F)c3)o2)C(=O)c2ccc(C)cc2)c2cc(OCCCO)ccc2N1C(=O)c1ccc(-c2ccccc2)cc1` (stereo not given in full), the composite z-score in assay [1] was 0.0167; in [6], 0.535; in assay [7], 0.0154; in the assay with Torsin-1A (Homo sapiens) [8], -0.245; with Torsin-1A (Homo sapiens) [9] it was -0.141; in assay [10], 1.32. The z-score is 0.224 (inactive) in [2], -0.747 (inactive) in assay [3], -0.463 (inactive) in assay [4] and -0.183 (inactive) in assay [5].

For the molecule `CCCCC=C[C@@H](NC(=O)c1ccco1)c1ccccc1`, the composite z-score in assay [1] was found to be 0.143; in assay [6], 0.889; in assay [7], 0.194; in the assay with Torsin-1A (Homo sapiens) [8] it was 0.129; in the assay with Torsin-1A (Homo sapiens) [9] it was 0.225; in assay [10], 0.0154. Also, the z-score in assay [2] is -1.08 (inactive); in [3], -0.668 (inactive); in [4], 0.19 (inactive); in assay [5], -0.0695 (inactive).

Take `NC(=O)NCC#Cc1ccc2c(c1)[C@]1(C(=O)N2)[C@H](C(=O)N2CCCCCCC2)[C@H]2C(=O)O[C@H](c3ccccc3)[C@H](c3ccccc3)N2[C@@H]1c1ccc(OCCO)cc1`: the composite z-score came to 0.683 in [1]; 2.11 in assay [6]; 0.563 in [7]; 0.92 with Torsin-1A (Homo sapiens) [8]; 0.304 with Torsin-1A (Homo sapiens) [9]; 0.679 in [10]. The z-score is -0.416 (inactive) in assay [2], -0.0789 (inactive) in assay [3], 0.619 (inactive) in assay [4] and 0.0646 (inactive) in assay [5].

Source of the values: PubChem BioAssay.
